Assay results published in the supplement of paper PMC4022240.
± gives the standard deviation.

Tests used:
Assay in all cases: peptide microarray binding signal (635 nm), min-max normalized on array (fraction of array maximum); higher = stronger binding
Details in all cases: peptide region: H3 5-17
[1] = target: T1, HaloTag-ATRX ADD domain (163-292)
T1 chain: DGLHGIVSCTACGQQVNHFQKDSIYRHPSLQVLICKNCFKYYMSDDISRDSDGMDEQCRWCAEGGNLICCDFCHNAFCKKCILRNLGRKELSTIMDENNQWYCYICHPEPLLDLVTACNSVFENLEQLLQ
Summary of the method: (§1)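 Triplicate spots of histone 13-mer peptide–cellulose conjugates with a Cy3 tracer were printed on nitrocellulose and probed for 1 h at 4°C with biotin-labelled HaloTag reader fusions (10 nM to 1 μM) plus streptavidin-Alexa Fluor 647 or rabbit histone antibodies (1:10,000 to 1:2,000) plus anti-rabbit Alexa 647. An Axon GenePix 4000B read the 635 nm channel. Binding signal is the spot-triplicate mean intensity after min-max scaling within each library.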

[2] = target: HaloTag-ING2 PHD (mouse Ing2 200-280)
Summary of the method: as §1

[3] = target: anti-H3K4me3 antibody ab8580
Summary of the method: as §1

[4] = target: anti-H3K9me3 antibody ab8898
Summary of the method: as §1

[5] = peptide modifications: H3R8me2a H3S10ph, binder concentration: 1:2,000 dilution
[6] = peptide modifications: H3R8me2a H3S10ph, binder concentration: 1:10,000 dilution
[7] = peptide modifications: H3R8cit H3K9me1, binder concentration: 1:2,000 dilution
[8] = peptide modifications: H3R8cit H3K9me1, binder concentration: 1:10,000 dilution
[9] = peptide modifications: H3R8me2a H3K9me3, binder concentration: 1:2,000 dilution
[10] = peptide modifications: H3R8me2a H3K9me3, binder concentration: 1:10,000 dilution
[11] = peptide modifications: H3R8me1 H3K9me2, binder concentration: 1:2,000 dilution
[12] = peptide modifications: H3R8me1 H3K9me2, binder concentration: 1:10,000 dilution
[13] = peptide modifications: H3R8cit H3S10ph, binder concentration: 1:2,000 dilution
[14] = peptide modifications: H3R8cit H3S10ph, binder concentration: 1:10,000 dilution
[15] = peptide modifications: H3R8me2a H3K9me2, binder concentration: 1:2,000 dilution
[16] = peptide modifications: H3R8me2a H3K9me2, binder concentration: 1:10,000 dilution
[17] = peptide modifications: H3R8me1 H3K9ac, binder concentration: 1:2,000 dilution
[18] = peptide modifications: H3R8me1 H3K9ac, binder concentration: 1:10,000 dilution
[19] = peptide modifications: H3R8me2a H3K9ac, binder concentration: 1:2,000 dilution
[20] = peptide modifications: H3R8me2a H3K9ac, binder concentration: 1:10,000 dilution
[21] = peptide modifications: H3R8cit H3K9me3, binder concentration: 1:2,000 dilution
[22] = peptide modifications: H3R8cit H3K9me3, binder concentration: 1:10,000 dilution
[23] = peptide modifications: H3R8me1 H3T11ph, binder concentration: 1:2,000 dilution
[24] = peptide modifications: H3R8me1 H3T11ph, binder concentration: 1:10,000 dilution

## QTARKSTGGKAPR [H3 5-17 Q T A Rme2a K Sph T G G K A P R]
[1]; peptide modifications: H3R8me2a H3S10ph, binder concentration: 50 nM
  peptide microarray binding signal: 0.00837 ± 0.0001
[1]; peptide modifications: H3R8me2a H3S10ph, binder concentration: 500 nM
  peptide microarray binding signal: 0.0191 ± 0.0021
[2]; peptide modifications: H3R8me2a H3S10ph, binder concentration: 10 nM
  peptide microarray binding signal: 0.0259 ± 0.0014
[2]; peptide modifications: H3R8me2a H3S10ph, binder concentration: 100 nM
  peptide microarray binding signal: 0.0521 ± 0.0085
[3]; [5]
  peptide microarray binding signal: 0.00508 ± 0.00076
[3]; [6]
  peptide microarray binding signal: 0.00525 ± 0.00042
[4]; [5]
  peptide microarray binding signal: 0.00298 ± 0.00042
[4]; [6]
  peptide microarray binding signal: 0.00288 ± 4.3e-05

## QTARKSTGGKAPR [H3 5-17 Q T A Rcit Kme S T G G K A P R]
[1]; peptide modifications: H3R8cit H3K9me1, binder concentration: 50 nM
  peptide microarray binding signal: 0.00686 ± 0.00018
[1]; peptide modifications: H3R8cit H3K9me1, binder concentration: 500 nM
  peptide microarray binding signal: 0.0113 ± 0.00044
[2]; peptide modifications: H3R8cit H3K9me1, binder concentration: 10 nM
  peptide microarray binding signal: 0.0186 ± 0.0018
[2]; peptide modifications: H3R8cit H3K9me1, binder concentration: 100 nM
  peptide microarray binding signal: 0.0317 ± 0.0022
[3]; [7]
  peptide microarray binding signal: 0.00427 ± 0.00041
[3]; [8]
  peptide microarray binding signal: 0.00394 ± 6.2e-05
[4]; [7]
  peptide microarray binding signal: 0.00462 ± 0.00021
[4]; [8]
  peptide microarray binding signal: 0.00311 ± 7e-05

## QTARKSTGGKAPR [H3 5-17 Q T A Rme2a Kme3 S T G G K A P R]
[1]; peptide modifications: H3R8me2a H3K9me3, binder concentration: 50 nM
  peptide microarray binding signal: 0.00527 ± 0.0012
[1]; peptide modifications: H3R8me2a H3K9me3, binder concentration: 500 nM
  peptide microarray binding signal: 0.0107 ± 0.0015
[2]; peptide modifications: H3R8me2a H3K9me3, binder concentration: 10 nM
  peptide microarray binding signal: 0.0164 ± 0.0009
[2]; peptide modifications: H3R8me2a H3K9me3, binder concentration: 100 nM
  peptide microarray binding signal: 0.019 ± 0.0012
[3]; [9]
  peptide microarray binding signal: 0.0361 ± 0.011
[3]; [10]
  peptide microarray binding signal: 0.0283 ± 0.011
[4]; [9]
  peptide microarray binding signal: 0.208 ± 0.075
[4]; [10]
  peptide microarray binding signal: 0.208 ± 0.025

## QTARKSTGGKAPR [H3 5-17 Q T A Rme Kme2 S T G G K A P R]
[1]; peptide modifications: H3R8me1 H3K9me2, binder concentration: 50 nM
  peptide microarray binding signal: 0.00934 ± 0.00073
[1]; peptide modifications: H3R8me1 H3K9me2, binder concentration: 500 nM
  peptide microarray binding signal: 0.0296 ± 0.00077
[2]; peptide modifications: H3R8me1 H3K9me2, binder concentration: 10 nM
  peptide microarray binding signal: 0.0501 ± 0.013
[2]; peptide modifications: H3R8me1 H3K9me2, binder concentration: 100 nM
  peptide microarray binding signal: 0.0426 ± 0.0023
[3]; [11]
  peptide microarray binding signal: 0.0281 ± 0.0026
[3]; [12]
  peptide microarray binding signal: 0.0231 ± 0.00029
[4]; [11]
  peptide microarray binding signal: 0.175 ± 0.029
[4]; [12]
  peptide microarray binding signal: 0.0879 ± 0.0073

## QTARKSTGGKAPR [H3 5-17 Q T A Rcit K Sph T G G K A P R]
[1]; peptide modifications: H3R8cit H3S10ph, binder concentration: 50 nM
  peptide microarray binding signal: 0.00417 ± 0.00041
[1]; peptide modifications: H3R8cit H3S10ph, binder concentration: 500 nM
  peptide microarray binding signal: 0.0107 ± 0.0011
[2]; peptide modifications: H3R8cit H3S10ph, binder concentration: 10 nM
  peptide microarray binding signal: 0.00949 ± 0.0015
[2]; peptide modifications: H3R8cit H3S10ph, binder concentration: 100 nM
  peptide microarray binding signal: 0.0187 ± 0.0059
[3]; [13]
  peptide microarray binding signal: 0.00211 ± 0.00036
[3]; [14]
  peptide microarray binding signal: 0.00194 ± 0.00019
[4]; [13]
  peptide microarray binding signal: 0.00183 ± 0.00048
[4]; [14]
  peptide microarray binding signal: 0.00133 ± 7.9e-05

## QTARKSTGGKAPR [H3 5-17 Q T A Rme2a Kme2 S T G G K A P R]
[1]; peptide modifications: H3R8me2a H3K9me2, binder concentration: 50 nM
  peptide microarray binding signal: 0.007555 ± 2.4e-05
[1]; peptide modifications: H3R8me2a H3K9me2, binder concentration: 500 nM
  peptide microarray binding signal: 0.0185 ± 0.0016
[2]; peptide modifications: H3R8me2a H3K9me2, binder concentration: 10 nM
  peptide microarray binding signal: 0.0456 ± 0.0053
[2]; peptide modifications: H3R8me2a H3K9me2, binder concentration: 100 nM
  peptide microarray binding signal: 0.0526 ± 0.0031
[3]; [15]
  peptide microarray binding signal: 0.032 ± 0.0036
[3]; [16]
  peptide microarray binding signal: 0.0252 ± 0.0039
[4]; [15]
  peptide microarray binding signal: 0.185 ± 0.023
[4]; [16]
  peptide microarray binding signal: 0.104 ± 0.0059

## QTARKSTGGKAPR [H3 5-17 Q T A Rme Kac S T G G K A P R]
[1]; peptide modifications: H3R8me1 H3K9ac, binder concentration: 50 nM
  peptide microarray binding signal: 0.0137 ± 0.00035
[1]; peptide modifications: H3R8me1 H3K9ac, binder concentration: 500 nM
  peptide microarray binding signal: 0.0307 ± 0.0019
[2]; peptide modifications: H3R8me1 H3K9ac, binder concentration: 10 nM
  peptide microarray binding signal: 0.0479 ± 0.004
[2]; peptide modifications: H3R8me1 H3K9ac, binder concentration: 100 nM
  peptide microarray binding signal: 0.0783 ± 0.0015
[3]; [17]
  peptide microarray binding signal: 0.0231 ± 0.0043
[3]; [18]
  peptide microarray binding signal: 0.0272 ± 0.0053
[4]; [17]
  peptide microarray binding signal: 0.0277 ± 0.0029
[4]; [18]
  peptide microarray binding signal: 0.0205 ± 0.00081

## QTARKSTGGKAPR [H3 5-17 Q T A Rme2a Kac S T G G K A P R]
[1]; peptide modifications: H3R8me2a H3K9ac, binder concentration: 50 nM
  peptide microarray binding signal: 0.00423 ± 6.5e-05
[1]; peptide modifications: H3R8me2a H3K9ac, binder concentration: 500 nM
  peptide microarray binding signal: 0.003 ± 4.1e-05
[2]; peptide modifications: H3R8me2a H3K9ac, binder concentration: 10 nM
  peptide microarray binding signal: 0.00651
[2]; peptide modifications: H3R8me2a H3K9ac, binder concentration: 100 nM
  peptide microarray binding signal: 0.00765 ± 0.00019
[3]; [19]
  peptide microarray binding signal: 0.00208 ± 6e-05
[3]; [20]
  peptide microarray binding signal: 0.00217 ± 5.2e-05
[4]; [19]
  peptide microarray binding signal: 0.00403 ± 0.00054
[4]; [20]
  peptide microarray binding signal: 0.00427 ± 9.8e-05

## QTARKSTGGKAPR [H3 5-17 Q T A Rcit Kme3 S T G G K A P R]
[1]; peptide modifications: H3R8cit H3K9me3, binder concentration: 50 nM
  peptide microarray binding signal: 0.0148 ± 0.00057
[1]; peptide modifications: H3R8cit H3K9me3, binder concentration: 500 nM
  peptide microarray binding signal: 0.036 ± 0.002
[2]; peptide modifications: H3R8cit H3K9me3, binder concentration: 10 nM
  peptide microarray binding signal: 0.0937 ± 0.0048
[2]; peptide modifications: H3R8cit H3K9me3, binder concentration: 100 nM
  peptide microarray binding signal: 0.102 ± 0.013
[3]; [21]
  peptide microarray binding signal: 0.453 ± 0.025
[3]; [22]
  peptide microarray binding signal: 0.334 ± 0.09
[4]; [21]
  peptide microarray binding signal: 1 ± 0.068
[4]; [22]
  peptide microarray binding signal: 0.952 ± 0.059

## QTARKSTGGKAPR [H3 5-17 Q T A Rme K S Tph G G K A P R]
[1]; peptide modifications: H3R8me1 H3T11ph, binder concentration: 50 nM
  peptide microarray binding signal: 0.00818 ± 0.0006
[1]; peptide modifications: H3R8me1 H3T11ph, binder concentration: 500 nM
  peptide microarray binding signal: 0.017 ± 0.0013
[2]; peptide modifications: H3R8me1 H3T11ph, binder concentration: 10 nM
  peptide microarray binding signal: 0.0191 ± 0.0015
[2]; peptide modifications: H3R8me1 H3T11ph, binder concentration: 100 nM
  peptide microarray binding signal: 0.042 ± 0.0045
[3]; [23]
  peptide microarray binding signal: 0.00244 ± 0.00022
[3]; [24]
  peptide microarray binding signal: 0.00428 ± 0.00027
[4]; [23]
  peptide microarray binding signal: 0.0103 ± 0.012
[4]; [24]
  peptide microarray binding signal: 0.012 ± 0.01
